The source of these data is PubChem BioAssay AID689 (Sanford-Burnham Center for Chemical Genomics, 2007).

The structures appear in SMILES notation. The campaign covered roughly 62,000 compounds. About 80 (0.1%) were called active. How the calls were made is not given here. These entries were drawn from the full list. Potency and affinity values are given separately.

Ephrin type-A receptor 4 (Mus musculus), sequence (Q03137 whole entry, looked up): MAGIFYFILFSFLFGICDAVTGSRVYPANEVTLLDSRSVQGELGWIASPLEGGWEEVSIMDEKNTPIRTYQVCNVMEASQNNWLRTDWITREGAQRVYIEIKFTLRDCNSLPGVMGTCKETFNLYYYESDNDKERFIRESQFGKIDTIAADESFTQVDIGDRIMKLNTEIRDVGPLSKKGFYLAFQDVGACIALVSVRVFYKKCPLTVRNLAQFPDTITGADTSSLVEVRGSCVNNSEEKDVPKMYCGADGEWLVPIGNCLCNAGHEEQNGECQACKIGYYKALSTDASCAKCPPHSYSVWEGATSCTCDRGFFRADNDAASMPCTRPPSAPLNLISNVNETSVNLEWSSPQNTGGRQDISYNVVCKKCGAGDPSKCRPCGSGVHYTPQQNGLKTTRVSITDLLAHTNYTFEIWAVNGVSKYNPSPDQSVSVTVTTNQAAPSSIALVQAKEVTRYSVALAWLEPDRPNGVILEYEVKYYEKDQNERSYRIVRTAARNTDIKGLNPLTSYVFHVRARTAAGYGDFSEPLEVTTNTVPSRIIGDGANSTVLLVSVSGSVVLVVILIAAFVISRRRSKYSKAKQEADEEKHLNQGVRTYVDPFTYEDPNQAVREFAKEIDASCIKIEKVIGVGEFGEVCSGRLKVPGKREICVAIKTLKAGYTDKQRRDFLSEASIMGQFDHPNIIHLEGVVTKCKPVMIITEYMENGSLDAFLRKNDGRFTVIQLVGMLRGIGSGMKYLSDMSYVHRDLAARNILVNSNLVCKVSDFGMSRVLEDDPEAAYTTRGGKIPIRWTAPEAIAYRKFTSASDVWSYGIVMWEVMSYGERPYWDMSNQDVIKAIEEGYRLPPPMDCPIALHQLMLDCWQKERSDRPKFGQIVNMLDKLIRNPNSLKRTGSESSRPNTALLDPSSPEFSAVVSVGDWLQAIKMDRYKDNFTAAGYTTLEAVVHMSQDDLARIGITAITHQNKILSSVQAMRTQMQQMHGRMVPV

The experiment has as its target Ephrin type-A receptor 4 (Mus musculus) (UniProt Q03137). The experiment in a line: EphA4 ligand-binding antagonists – biochemical, colorimetric, mouse EphA4, primary screen (AID 689). Conditions: EphA4-AP binding to KYL peptide, pNPP A405, at 10 µM, active compounds read high.
Turning to `COc1ccc(OC)c(NC(=O)CN(c2ccccc2)S(=O)(=O)c2ccccc2[N+](=O)[O-])c1`, the inhibition was -12.2% [this sample at 5 µg/mL] (inactive). The value for `CCOC(=O)C1CCCN(C(=O)COc2ccccc2O)C1` (centres undefined) was -0.6% (inactive). The figure for `COCCN(Cc1cc2cc3c(cc2nc1Cl)OCO3)C(=O)Nc1ccccc1OC` is -13.8% (inactive); for `CCN(CC)CCCN(Cc1cc2cc3c(cc2[nH]c1=O)OCCO3)C(=O)Nc1ccc(F)cc1` it is 9.2% (inactive). The figure for `Cc1ccc(-n2ncnc2-c2cccc(Cl)c2)cc1Cl` is 0.3% [this sample at 5 µg/mL] (inactive). Consider `COc1ccccc1-c1c(C(F)(F)F)oc2c(CN3CCCC3)c(O)ccc2c1=O`, for which the inhibition is -1.3% [this sample at 5 µg/mL] (inactive). The figure for `O=C1SC(c2ccccc2)=N/C1=C/c1ccco1` is -12.4% (inactive); for `CCCSC1=N/C(=C\c2ccsc2)C(=O)S1` it is -0.1% (inactive). As for `COc1ccc(-c2nnc3n2N=C(C)CS3)cc1OC`, the inhibition is -3.7% (inactive). As to `CCC(CC)COC(=O)C(C#N)c1nc2ccccc2nc1N1CCOCC1` (centres undefined), the inhibition is 48.9% (inactive).

For the compound `N#CC(C(=O)OC1CCCCC1)c1nc2ccccc2nc1N1CCOCC1` (centres undefined), the inhibition is -17.3% (inactive). For the compound `CC1CCN(c2nc3ccccc3nc2C(C#N)C(=O)OC2CCCCC2)CC1` (centres undefined), the inhibition is 42.2% (inactive). In the case of `COCCOC(=O)C(C#N)c1nc2ccccc2nc1N1CCCC1` (centres undefined), the inhibition was 20.7% (inactive). For `C=CCN1C(=O)[C@]2(c3ccccc31)C1CCCC=C1C(C#N)=C(N)C2(C#N)C#N` (some centres undefined), the inhibition was -6.6% (inactive). The figure for `CC(=O)Nc1ccc(S(=O)(=O)N2CCN(C34CC5CC(CC(C5)C3)C4)CC2)cc1` is -1.8% (inactive); for `COc1ccc(C(CC(=O)Nc2ccc(F)cc2)c2ccccc2)cc1` (centres undefined) it is -16.8% (inactive); for `O=C(CSc1nnc(-c2ccc(S(=O)(=O)N3CCOCC3)cc2)o1)c1ccccc1F` it is -15.3% (inactive). Take `CCOC(=O)c1c(NC(C)=O)sc2c1CCCNC2=O`: the inhibition is 12.2% (inactive).

With `CCCCC(=O)Nc1sc2c(c1C(=O)OCC)CCC(C=O)=C2Cl`, the inhibition was -6.4% (inactive).

On to `CC(C)OP(=O)(c1ccc(N(C)C)cc1)C(O)c1ccncc1` (centres undefined), for which the inhibition is -19.9% (inactive).

Regarding `COc1ccc(N2CCN(C(=O)c3csc4ccccc34)CC2)cc1`, the inhibition was -8.7% (inactive). As to `Cc1ccc(S(=O)(=O)N(Cc2ccccc2)c2ccccc2C(=O)NCc2ccc(Cl)cc2)cc1`, the inhibition was 22% [this sample at 5 µg/mL] (inactive). In the case of `COc1cc(C(=O)N2CCCN(c3nc4cc(C)ccc4cc3C#N)CC2)cc(OC)c1OC`, the inhibition was 1.5% (inactive). The value for `Cc1ccc2cc(C#N)c(N3CCCN(C(=O)C4CCCO4)CC3)nc2c1` (centres undefined) was 2.7% (inactive).

What is called inhibition is the change of the read-out against control, counted positive when it falls.
